Results as given in PubChem BioAssay (Tox21).
A number with no mark means an inactive call. Records with an inconclusive call do not appear. Where a call stands in place of a potency, no number is given. The source made the active and inactive calls. Unless noted, calls follow the shape of the full dose curve.

Experiments:
[1] = Nuclear factor erythroid 2-related factor 2/antioxidant responsive element (Nrf2/ARE) small molecule agonists: qHTS cell viability counter screen in human keratinocytes (AID 1919968; active = well fitted curve in the direction sought with a large enough effect in the repeat runs; an effect the other way counts as inactive or inconclusive; also: nearly all actives have a fitted effect of over 55% in size; also: potency is read from the fitted curve at half-maximal effect)
Procedure, shortened: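 KeratinoSens HaCaT cells, 1,500/well, preincubated 5 h, then exposed to compounds in DMSO for 23 h at 37 C/5% CO2. Viability read as CellTiter-Fluor fluorescence after 1 h, in the same wells as the ARE-luciferase read.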

[2] = Nuclear factor erythroid 2-related factor 2/antioxidant responsive element (Nrf2/ARE) small molecule agonists: luciferase reporter gene qHTS assay in human keratinocytes (AID 1919969); also: nearly all actives have a fitted effect of over 35% in size; also: potency is read from the fitted curve at half-maximal effect
[3] = target: Gonadotropin-releasing hormone receptor (Homo sapiens) (UniProt P30968); assay: Human gonadotropin-releasing hormone receptor (GnRHR) small molecule agonists, calcium flux assay in GnRHR-HEK293 cells (AID 1920063); also: nearly all actives have a fitted effect of over 35% in size; also: potency is read from the fitted curve at half-maximal effect
Gonadotropin-releasing hormone receptor (Homo sapiens), sequence (P30968 whole entry, looked up): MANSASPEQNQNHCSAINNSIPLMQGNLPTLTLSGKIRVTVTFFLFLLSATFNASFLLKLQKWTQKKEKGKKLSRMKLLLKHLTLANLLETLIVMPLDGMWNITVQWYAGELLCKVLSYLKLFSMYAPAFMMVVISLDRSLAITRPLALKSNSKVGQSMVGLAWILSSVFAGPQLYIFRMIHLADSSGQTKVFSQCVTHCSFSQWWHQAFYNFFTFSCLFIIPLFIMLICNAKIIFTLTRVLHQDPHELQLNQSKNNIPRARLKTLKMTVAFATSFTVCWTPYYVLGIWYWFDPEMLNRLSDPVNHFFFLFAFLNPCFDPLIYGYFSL
Procedure, shortened: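 HEK293 cells stably expressing human GnRHR were dye-loaded for 1 h at 37 C. Compound was added in agonist mode and fluorescence (Ex/Em 480/540) recorded kinetically for 3 min. Fifteen concentrations, triplicates.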

[4] = target: KiSS-1 receptor (Homo sapiens) (UniProt Q969F8); assay: Human kisspeptin (KISS1R) small molecule agonists, calcium flux assay in KISS1R-HEK293 cells (AID 1920064; active = well fitted curve in the direction sought with a large enough effect in the repeat runs; an effect the other way counts as inactive or inconclusive)
KiSS-1 receptor (Homo sapiens), sequence (Q969F8 whole entry, looked up): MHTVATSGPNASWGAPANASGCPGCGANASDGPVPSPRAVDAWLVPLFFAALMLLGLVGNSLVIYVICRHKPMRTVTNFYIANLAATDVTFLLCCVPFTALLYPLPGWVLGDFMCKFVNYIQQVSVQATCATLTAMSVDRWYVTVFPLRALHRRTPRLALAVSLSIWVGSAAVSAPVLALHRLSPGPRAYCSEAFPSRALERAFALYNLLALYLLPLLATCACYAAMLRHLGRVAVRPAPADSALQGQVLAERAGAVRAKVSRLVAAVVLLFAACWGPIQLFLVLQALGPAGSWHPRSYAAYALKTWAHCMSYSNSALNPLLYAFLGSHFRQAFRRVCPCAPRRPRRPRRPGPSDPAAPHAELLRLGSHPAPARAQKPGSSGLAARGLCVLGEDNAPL
Procedure, shortened: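 HEK293 cells stably expressing human KISS1R were loaded with calcium dye for 1 h at 37 C, then given compound; fluorescence (Ex/Em 480/540) was read kinetically for 3 min. Fifteen concentrations, triplicate.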

[5] = p53 small molecule agonists, cell-based qHTS assay with human liver microsomes (AID 1963577); also: potency is read from the fitted curve at half-maximal effect
Procedure, shortened: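 Cells carrying a p53-responsive bla reporter were rested 5 h (37 C, 5% CO2) before compound transfer. Human liver microsomes plus NADPH, 0.5 mg/mL final apiece, supplied metabolism during the 16 h 37 C exposure.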

[6] = p53 small molecule agonists, cell-based qHTS assay with human liver microsomes: qHTS cell viability counter screen (AID 1963579); also: nearly all actives have a fitted effect of over 45% in size; also: potency is read from the fitted curve at half-maximal effect
Procedure, shortened: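 Seed p53RE-bla cells at 4,000 per well; incubate 5 h at 37 C; add compound, human liver microsomes and NADPH; incubate 16 h at 37 C; add CellTiter-Glo; after 30 min at room temperature, read luminescence.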

[7] = p53 small molecule agonists, cell-based qHTS assay with rat liver microsomes: qHTS cell viability counter screen (AID 1963580); also: nearly all actives have a fitted effect of over 45% in size; also: potency is read from the fitted curve at half-maximal effect
Procedure, shortened: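 HCT-116 p53RE-bla, 4,000 cells/well, 5 h pre-incubation; cpd + rat liver microsomes 0.5 mg/mL + NADPH 0.5 mg/mL (final); 16 h, 37 C; CellTiter-Glo, 30 min RT; luminescence.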

[8] = p53 small molecule agonists, cell-based qHTS assay: qHTS cell viability counter screen (AID 1963581); also: nearly all actives have a fitted effect of over 45% in size; also: potency is read from the fitted curve at half-maximal effect
Procedure, shortened: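 p53RE-bla HCT-116 cells, compounds added 5 h after plating and incubated 16 h at 37 C. Cytotoxicity measured in the same wells as intracellular ATP by CellTiter-Glo luminescence after 30 min at room temperature.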

[9] = target: Muscarinic acetylcholine receptor M1 (Homo sapiens) (UniProt P11229); assay: Cholinergic receptor muscarinic 1 (CHRM1) small molecule antagonists, cell-based qHTS assay (AID 1963588); also: nearly all actives have a fitted effect of over 40% in size; also: potency is read from the fitted curve at half-maximal effect
Muscarinic acetylcholine receptor M1 (Homo sapiens), sequence (P11229 whole entry, looked up): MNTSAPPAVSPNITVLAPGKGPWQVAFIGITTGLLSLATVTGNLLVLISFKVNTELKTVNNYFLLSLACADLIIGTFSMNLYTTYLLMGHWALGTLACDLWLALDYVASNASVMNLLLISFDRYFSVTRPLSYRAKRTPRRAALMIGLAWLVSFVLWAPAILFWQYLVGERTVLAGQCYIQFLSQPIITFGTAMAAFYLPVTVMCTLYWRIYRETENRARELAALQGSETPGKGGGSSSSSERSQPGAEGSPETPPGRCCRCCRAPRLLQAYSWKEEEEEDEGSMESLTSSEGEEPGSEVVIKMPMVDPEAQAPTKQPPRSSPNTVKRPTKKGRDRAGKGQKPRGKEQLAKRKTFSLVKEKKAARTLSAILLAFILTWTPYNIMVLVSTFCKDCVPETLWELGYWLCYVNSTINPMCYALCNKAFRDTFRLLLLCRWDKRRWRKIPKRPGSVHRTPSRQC
Procedure, shortened: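 CHRM1-CHO calcium-flux assay, antagonist mode. Cells were seeded 18 h, dye-loaded 1 h at 37 C and given compound for 5 min at RT, then acetylcholine was added at 50nM. FDSS fluorescence was read 3 min; 15 concentrations, three runs.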

[10] = target: Muscarinic acetylcholine receptor M1 (Homo sapiens) (UniProt P11229); assay: Cholinergic receptor muscarinic 1 (CHRM1) small molecule agonists, cell-based qHTS assay (AID 1963589); also: nearly all actives have a fitted effect of over 35% in size; also: potency is read from the fitted curve at half-maximal effect
Procedure, shortened: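 CHO cells stably expressing human CHRM1 were loaded with calcium dye for 1 h at 37 C, then compound was added in agonist mode. Intracellular calcium fluorescence was followed kinetically at 1 s intervals. Fifteen concentrations were tested in three independent runs.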

[11] = cAMP Responsive Elements (CRE) small molecule agonists, cell-based qHTS assay (AID 1963590)
Procedure, shortened: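 CRE-bla HEK 293T cells, 2,000/well in DMEM with 10% dialyzed FBS and 25 mM HEPES, pre-incubated 18 h at 37 C, then exposed to compound 3 h at 37 C. Beta-lactamase reporter read with LiveBLAzer B/G FRET substrate after 2 h at room temperature.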

[12] = cAMP Responsive Elements (CRE) small molecule antagonists, cell-based qHTS assay (AID 1963591; active = well fitted inhibition curve with a large enough effect in the signal ratio in the repeat runs, not every such curve was filed as active; the % refers to the signal ratio)
Procedure, shortened: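 CRE-bla HEK293T cells plated 18 h, then given compound plus NKH477 at 0.25 uM final for 3 h at 37C. Beta-lactamase reporter read with LiveBLAzer B/G FRET substrate after 2 h at room temperature.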

[13] = target: Beta-2 adrenergic receptor (Homo sapiens) (UniProt P07550); assay: Adrenergic beta2 receptor (ADRB2) small molecule antagonists, cell-based qHTS assay (AID 1963592); also: nearly all actives have a fitted effect of over 50% in size; also: potency is read from the fitted curve at half-maximal effect
Beta-2 adrenergic receptor (Homo sapiens), sequence (P07550 whole entry, looked up): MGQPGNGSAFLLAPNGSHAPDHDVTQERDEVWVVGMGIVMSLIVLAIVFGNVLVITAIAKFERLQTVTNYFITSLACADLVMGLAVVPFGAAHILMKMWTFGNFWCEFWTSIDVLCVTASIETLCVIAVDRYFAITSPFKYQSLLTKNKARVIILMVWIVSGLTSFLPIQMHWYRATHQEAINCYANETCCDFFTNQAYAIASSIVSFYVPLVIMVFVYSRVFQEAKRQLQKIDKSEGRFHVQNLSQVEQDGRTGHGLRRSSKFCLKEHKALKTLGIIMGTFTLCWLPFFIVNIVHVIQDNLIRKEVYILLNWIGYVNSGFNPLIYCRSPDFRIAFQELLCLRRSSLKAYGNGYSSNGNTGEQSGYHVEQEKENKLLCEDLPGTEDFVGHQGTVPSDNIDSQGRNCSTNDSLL
Procedure, shortened: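 Cells (CHO, stable ADRB2 overexpression) incubated 18-20hr at 37C; compounds added from DMSO; agonist mix (1nM isoproterenol, 100uM IBMX, 25uM Ro-20-1724) added; 0.5hr RT; d2-cAMP and anti-cAMP-cryptate added; 1hr RT; 665/615 nm read.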

[14] = target: Beta-2 adrenergic receptor (Homo sapiens) (UniProt P07550); assay: Adrenergic beta2 receptor (ADRB2) small molecule agonists, cell-based qHTS assay (AID 1963593);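 also: CHO cells stably overexpressing human ADRB2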
Procedure, shortened: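 CHO cells stably over-expressing ADRB2 were plated overnight at 37C, then dosed with compounds plus a stimulation mix containing 100uM IBMX and 25uM Ro-20-1724 for 0.5hr at room temperature. cAMP was measured by HTRF competition, 1hr.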

[15] = target: D(2) dopamine receptor (Homo sapiens) (UniProt P14416); assay: Dopamine D2 receptor (DRD2) small molecule agonists, cell-based qHTS assay (AID 1963594); also: nearly all actives have a fitted effect of over 35% in size
D(2) dopamine receptor (Homo sapiens), sequence (P14416 whole entry, looked up): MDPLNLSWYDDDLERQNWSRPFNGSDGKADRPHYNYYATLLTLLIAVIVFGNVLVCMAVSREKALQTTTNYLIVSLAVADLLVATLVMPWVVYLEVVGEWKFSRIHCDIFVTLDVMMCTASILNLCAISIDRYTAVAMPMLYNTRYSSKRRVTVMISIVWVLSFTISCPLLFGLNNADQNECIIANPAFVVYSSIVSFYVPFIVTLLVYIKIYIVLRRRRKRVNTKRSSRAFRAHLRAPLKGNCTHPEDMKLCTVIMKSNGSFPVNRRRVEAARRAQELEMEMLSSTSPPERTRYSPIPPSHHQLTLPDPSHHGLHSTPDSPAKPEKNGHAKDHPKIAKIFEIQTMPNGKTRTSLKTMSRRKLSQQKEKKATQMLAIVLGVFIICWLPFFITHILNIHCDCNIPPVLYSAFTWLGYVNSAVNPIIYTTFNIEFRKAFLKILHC
Procedure, shortened: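 cAMP accumulation in DRD2-HEK293 cells measured by HTRF after 1 h detection; compounds added 10 min before NKH477 (200nM […]) forskolin-analogue stimulation, 30 min at room temperature, with Ro20-1724 present at 0.1 mM final.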

[16] = target: D(2) dopamine receptor (Homo sapiens) (UniProt P14416); assay: Dopamine D2 receptor (DRD2) small molecule antagonists, cell-based qHTS assay (AID 1963595; active = well fitted inhibition curve with a large enough effect in the signal ratio in the repeat runs, with a control signal flat; the % refers to the signal ratio; also: potency is read from the fitted curve at half-maximal effect)
Procedure, shortened: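 Antagonism was scored as restored cAMP in HEK293-DRD2 cells. These cells were stimulated with 200 nM NKH477 and 12 nM quinpirole for 30 min at room temperature, in the presence of 0.1 mM Ro20-1724.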

[17] = p53 small molecule agonists, cell-based qHTS assay with rat liver microsomes (AID 1963578)
Procedure, shortened: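 Fluorescence from a beta-lactamase reporter under a p53 response element was measured after cells had been incubated 16 h at 37 C with test compound and rat liver microsomes plus NADPH (0.5 mg/mL final each).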

[18] = target: 5-hydroxytryptamine receptor 2A (Homo sapiens) (UniProt P28223); assay: 5-hydroxytryptamine receptor 2A (HTR2A) small molecule antagonists, cell-based qHTS assay (AID 1963586); also: nearly all actives have a fitted effect of over 45% in size
5-hydroxytryptamine receptor 2A (Homo sapiens), sequence (P28223 whole entry, looked up): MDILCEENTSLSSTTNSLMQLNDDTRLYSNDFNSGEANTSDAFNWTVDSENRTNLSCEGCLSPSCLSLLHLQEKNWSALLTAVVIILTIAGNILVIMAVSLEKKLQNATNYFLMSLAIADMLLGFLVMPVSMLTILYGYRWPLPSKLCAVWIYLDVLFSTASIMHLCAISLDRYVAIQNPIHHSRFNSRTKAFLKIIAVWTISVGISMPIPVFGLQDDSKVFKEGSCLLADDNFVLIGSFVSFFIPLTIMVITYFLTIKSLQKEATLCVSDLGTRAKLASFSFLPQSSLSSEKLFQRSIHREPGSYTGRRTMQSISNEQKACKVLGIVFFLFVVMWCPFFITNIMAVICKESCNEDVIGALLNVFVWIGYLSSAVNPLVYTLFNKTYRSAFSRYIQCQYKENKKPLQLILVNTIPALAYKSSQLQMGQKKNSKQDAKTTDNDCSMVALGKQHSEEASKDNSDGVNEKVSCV
Procedure, shortened: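 Antagonist-mode intracellular calcium assay: DOI (4 nM) added after 5 min compound pre-incubation at room temperature to dye-loaded HTR2A-CHO cells. Fluorescence followed for 3 min, sampled every second.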

[19] = target: 5-hydroxytryptamine receptor 2A (Homo sapiens) (UniProt P28223); assay: 5-hydroxytryptamine receptor 2A (HTR2A) small molecule agonists, cell-based qHTS assay (AID 1963587); also: nearly all actives have a fitted effect of over 30% in size; also: potency is read from the fitted curve at half-maximal effect
Procedure, shortened: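 Kinetic calcium-flux fluorescence (2 min, 1 sec intervals) after compound addition in agonist mode. HTR2A-CHO cells were cultured 18 h, then dye-loaded 1 h at 37 C.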

[20] = G protein-coupled receptor (GPCR) small molecule agonists, calcium flux assay: HEK293 wild type cell line counter screen (AID 1920065)
Procedure, shortened: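 Wild-type HEK293 cells plated 18 h, loaded with calcium dye 1 h at 37 C, then compounds added in agonist mode (ATP as positive control). Kinetic fluorescence Ex/Em 480/540 recorded 3 min at 1 sec intervals; 15 concentrations, triplicate.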

SMILES | Potency [1] | Potency [2] | Potency [3] | Potency [4] | Potency [5] | Potency [6] | Potency [7] | Potency [8] | Potency [9] | Potency [10] | Potency [11] | Potency [12] | Potency [13] | Potency [14] | Potency [15] | Potency [16] | Potency [17] | Potency [18] | Potency [19] | Potency [20]
CCOP(=S)(OCC)SCS(=O)(=O)CC | inactive | inactive | inactive | inactive | 1.62 µM (active) | inactive | inactive | inactive | inactive | inactive | inactive | inactive | inactive | inactive | inactive | inactive |  |  |  | 
O=c1[nH]c2ccccc2n1C1CCNCC1 | inactive | inactive | inactive | inactive | inactive | inactive | inactive | inactive | inactive | inactive | inactive | inactive |  |  | inactive | inactive | inactive | inactive | inactive | 
O=[N+]([O-])c1c(Cl)c(Cl)cc(Cl)c1Cl | 43.3 µM (active) | 9.69 µM (active) | inactive | inactive |  | inactive | 36.3 µM (active) | inactive | 11.2 µM (active) | 3.47 µM (active) |  | inactive | inactive |  |  |  | inactive |  | inactive | 
CCC(Cl)CCl (configuration not stated) | inactive | inactive | inactive | inactive |  |  | inactive | inactive |  | inactive | inactive | inactive | inactive | inactive | inactive | inactive |  | inactive | inactive | inactive
COP(=O)(OC)Oc1ccc([N+](=O)[O-])cc1 | inactive | inactive | inactive | inactive | 3.24 µM (active) | inactive | inactive | inactive | inactive | inactive | inactive | inactive |  |  | inactive | inactive |  | inactive | inactive | 
COc1nn(CSP(=S)(OC)OC)c(=O)s1 | inactive | 68.6 µM (active) | inactive | inactive |  |  |  |  |  | inactive |  |  | inactive |  |  |  |  | inactive | inactive | inactive
COC(=O)N(C(=O)N1COC2(C(=O)OC)Cc3cc(Cl)ccc3C2=N1)c1ccc(OC(F)(F)F)cc1 (configuration not stated) | inactive | inactive | inactive | inactive | inactive | inactive |  | inactive | inactive | inactive |  | inactive | inactive | inactive | inactive | inactive | inactive |  | inactive | 
CN(N=O)c1ccc([N+](=O)[O-])cc1 | inactive | inactive | inactive | inactive |  |  | inactive | inactive | inactive | inactive |  | inactive | inactive |  | inactive | inactive |  | inactive | inactive | inactive
O=C(Cl)c1ccc(Cl)cc1 | inactive | inactive | inactive | inactive | inactive | inactive | inactive | inactive | inactive | inactive | inactive | inactive | inactive |  | inactive | inactive | inactive | inactive | inactive | 
O=S(=O)(O)F | inactive | inactive | inactive | inactive |  |  | inactive | inactive | inactive | inactive |  | inactive | inactive |  | inactive | inactive |  | inactive | inactive | inactive
CC(=O)[O][Pb]([c]1ccccc1)([c]1ccccc1)[c]1ccccc1 | 3.86 µM (active) | 0.864 µM (active) | 30.9 µM (active) | inactive | inactive | 4.08 µM (active) | 8.14 µM (active) | 16.2 µM (active) |  |  |  |  |  |  |  | 4.33 µM (active) | inactive | inactive | 49 µM (active) | 
C=CCC1=C(C)[C@@H](OC(=O)[C@@H]2[C@@H](C=C(C)C)C2(C)C)CC1=O | inactive | 61.1 µM (active) | inactive | inactive | inactive |  | inactive | inactive | 16.8 µM (active) | inactive |  |  |  |  | inactive |  | inactive | inactive |  | 
C#CC(O)(C=CCl)CC (configuration not stated) | inactive | inactive | inactive | inactive | inactive | inactive |  |  | inactive | inactive | inactive | inactive |  | inactive | inactive | inactive | inactive |  | inactive | 
CCC[CH2][Sn]([CH2]CCC)([CH2]CCC)[CH2]CCC | 12.2 µM (active) | 15.4 µM (active) | inactive | inactive | inactive |  | inactive | 40.8 µM (active) | inactive |  |  |  | 48.6 µM (active) |  |  | 38.6 µM (active) | inactive | inactive |  | 
Cl/C=C\Cl | inactive | inactive | inactive | inactive | inactive | inactive |  |  | inactive | inactive | inactive | inactive | inactive |  | inactive | inactive | inactive | inactive | inactive | 
CC1=C2C[C@H]3[C@@H](CC=C4C[C@@H](O)CC[C@@]43C)[C@@H]2CC[C@]12O[C@@H]1C[C@H](C)CN[C@H]1[C@H]2C | 11.9 µM (active) | inactive | inactive | inactive | inactive |  | inactive | inactive |  | inactive | inactive | inactive | inactive |  | inactive | inactive | inactive | inactive |  | 
CNC(=O)Oc1cc(C)c(SC)c(C)c1 | inactive | inactive | inactive | inactive |  |  |  | inactive | inactive | inactive | inactive | inactive | inactive |  | inactive | inactive |  |  | inactive | inactive
